The values below come from ChEMBL document CHEMBL3433997, “St. Jude Leishmania screening dataset” (2016).

Sequence of Solute carrier family 2, facilitated glucose transporter member 1 (Homo sapiens) (P11166 whole entry): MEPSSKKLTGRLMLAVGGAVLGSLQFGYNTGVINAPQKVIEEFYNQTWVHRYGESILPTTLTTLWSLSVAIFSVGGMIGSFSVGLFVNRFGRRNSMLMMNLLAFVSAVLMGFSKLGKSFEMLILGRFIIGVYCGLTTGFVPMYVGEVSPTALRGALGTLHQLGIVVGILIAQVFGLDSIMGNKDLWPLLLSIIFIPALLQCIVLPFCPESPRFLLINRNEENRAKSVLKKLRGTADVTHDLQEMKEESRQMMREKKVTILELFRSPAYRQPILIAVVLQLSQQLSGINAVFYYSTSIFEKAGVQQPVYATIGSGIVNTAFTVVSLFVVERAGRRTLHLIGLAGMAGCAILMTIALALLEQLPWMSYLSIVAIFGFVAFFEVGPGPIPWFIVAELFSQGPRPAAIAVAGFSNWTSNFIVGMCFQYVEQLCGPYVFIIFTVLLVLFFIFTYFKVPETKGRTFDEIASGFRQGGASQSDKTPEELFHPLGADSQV

The assay concerns the target Solute carrier family 2, facilitated glucose transporter member 1 (Homo sapiens) (UniProt P11166). As to the kind of experiment: ST_JUDE_LEISH: Cytotoxicity at 2uM final concentration against transgenic Leishmania Mexicana promastigotes LmGLUT1 that are glucose transport deficient and complemented with the human glucose transporter GLUT1. Activity is measured by DNA content using SYBR green in vitro. The class given is functional.
As a reminder, the inhibition is the relative decrease from the control value, in per cent. In the case of `O=C(Nc1cccc(CN2CCCN(CC3CC3)CC2)c1)c1ccc(Cl)c(Cl)c1`, the inhibition was found to be 10.8%.

Consider `Cc1cccc2nc(-c3cccc(-c4ccc(NC(=O)Nc5ccc(Cl)c(Cl)c5)cc4)c3)[nH]c12`, for which the inhibition came out at 0.3%.

With `Cc1c2c(nn1-c1ccccc1)C(c1ccccc1)N(c1ccccc1)C2=O` (stereo unspecified), the inhibition was -0.43%.

As to `Cc1cc(N[C@@H](CC(C)C)C(=O)NCc2cccs2)nc(NCCc2ccc(F)cc2)n1`, the inhibition is 0.98%.

As for `CCN(CC)S(=O)(=O)n1ncc2c3c(N)nc(N)nc3ccc21`, the inhibition is -2.64%.

As for `O=C(Nc1ccc(Cl)cc1Cl)NC1CCN(CCCCCNC(=O)C2CC2c2ccc(Cl)c(Cl)c2)CC1` (stereo unspecified), the inhibition was 10.1%.

For the molecule `COCCNCc1ncsc1-c1ccc2c(Nc3ccc(Oc4ccccc4)cc3)ccnc2c1`, the inhibition turned out to be 0.02%.

For `O=C(Nc1cc2cc(-c3ccc(CN4CCCCC4)cc3)ccc2n2cnnc12)NC1CCCC1`, the inhibition came to 22.1%.

`O=C(NCC1CCN(C/C=C/c2ccccc2)CC1)Nc1ccc(Oc2ccccc2)cc1`: the inhibition amounted to 6.42%.

Take `CCCCCn1c(Sc2ccc(C#N)c([N+](=O)[O-])c2)nnc1-c1ccc(Cl)cc1`: the inhibition stood at 4.31%.

As for `CCN(c1ccc(O)c(CN2CCCCC2)c1)c1ccc([N+](=O)[O-])cn1`, the inhibition is 2.79%.

On to `Cc1ccc(-c2nc3cc(C(=O)NC4CCN(Cc5ccccc5)CC4)ccc3[nH]2)cc1`, for which the inhibition is 6.09%.

Consider `CS(=O)(=O)c1ccc(-c2cncc(Cl)n2)cc1`, for which the inhibition stood at 3.73%.

As to `O=C(Nc1ccc(-c2cccc(-c3nc4cc(C(F)(F)F)ccc4[nH]3)c2)cc1)c1ccoc1`, the inhibition amounted to 4.69%.

Turning to `Clc1ccc(CNC2CCN(CC3CCCCC3)CC2)cc1`, the inhibition came out at 5.87%.

On to `CCC[C@@H]([C@@H](CC1CCCCC1)C(=O)N[C@H](C(=O)Nc1ccccn1)[C@H](C)CC)N(O)C=O`, for which the inhibition stood at 3.49%.
